Screening data deposited in PubChem BioAssay by National Center for Advancing Translational Sciences (NCATS).
A selection: hits, their analogues and other compounds. The true share with any hit is near 15%.
Pf growth 96h – P. falciparum growth inhibition at 96 hour, primary screen for plastid delayed-death inhibitors. Potency, µM (titrated, usually from 28.7 µM), without a hit: top-dose activity change, negative = inhibition, most hits filed as inhibitors. P. falciparum luciferase reporter growth, 96 h. AID 504834. actives 6.9% (n = 320,000); note: potency is the fitted concentration of half-maximal effect; % is set by controls: 0 for no effect and ±100 for the full control effect
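Parasite growth measured via integrated firefly luciferase reporter in P. falciparum. Infected erythrocytes at 2% hematocrit, 0.05% parasitemia final were treated 96 hours at 37 C under 5% CO2, and luminescence was read.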
SARS PLpro yeast – blocks SARS-CoV papain-like protease in a yeast assay | S. cerevisiae expressing SARS-CoV PLpro, growth rescue | Potency, µM (top dose mostly 32.9 µM), for inactives: at the top dose activity, positive = growth rescue, actives largely listed as activators | actives 0.19% (n = 330,000) | AID 485353; calls by dose curve; note: potency is the fitted concentration of half-maximal effect; 0% is about no effect; nearly all actives have a fitted effect of over 55% in size
HCMV inh – human cytomegalovirus inhibition; HFF cells, HCMV-luciferase reporter, 72 h; hits give low values; activity change, negative = inhibition, % at 57.5 µM; actives 4.5% (n = 410,000); AID 1259415; in the data active = activity change below about -60%; inconclusive = no clear call, values can overlap the other calls; inactive = above about -39%; note: % is set by controls: 0 for no effect and ±100 for the full control effect
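Steps: HFFs plated, 16 h 37C; compounds added; HCMV-luciferase added to MOI 1 PFU/cell; 72 h 37C; OneGlo reagent, 5 min room temperature; luminescence read, normalized to controls.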
HCV inh – inhibitors of hepatitis C virus infection. Huh7.5.1 HCVcc-Cre infection, luciferase reporter, 44 h. Potency, µM (titrated, usually from 41.8 µM), without a hit: at the top dose activity change, negative = inhibition, actives largely listed as inhibitors. actives 3.4% (n = 340,000). AID 651820; note: potency is the fitted concentration of half-maximal effect; % is set by controls: 0 for no effect and ±100 for the full control effect
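Cells (1,000/well) were plated 4 h before compound, then infected with HCVcc-Cre virus (~0.5 moi). After 44 h further culture, infection was read as luciferase luminescence following a 15 min substrate incubation at room temperature.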
Pf growth 48h – inhibits P. falciparum growth in the first generation, 48 h | P. falciparum luciferase growth in erythrocytes, 48 h | Potency, µM (top dose mostly 28.7 µM), for the others: at the highest dose activity change, negative = inhibition, most hits filed as inhibitors | actives 5.9% (n = 310,000); note: potency is the fitted concentration of half-maximal effect; % is set by controls: 0 for no effect and ±100 for the full control effect
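Cell-based growth assay: transgenic P. falciparum expressing firefly luciferase, cultured in red cells within RPMI 1640 containing 0.5% w/v Albumax, 24 mM bicarbonate and gentamycin. A drop in luciferase activity indicates inhibition.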
Sm TGR block – blocks Schistosoma mansoni thioredoxin glutathione reductase | Q962Y6 | purified TGR, DTNB reduction, TNB absorbance 405 nm | Potency, µM (highest dose often 114 µM), inactives show at the highest dose activity change, negative = inhibition, hits mostly inhibitors | actives 3% (n = 360,000); note: potency is the fitted concentration of half-maximal effect; % is set by controls: 0 for no effect and ±100 for the full control effect; nearly all actives have a fitted effect of over 60% in size
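First, TGR (20 nM dispensed) and NADPH were mixed with compound. Second, a 15 min room-temperature incubation followed. Third, further NADPH and then DTNB were added to start the reaction. Finally, TNB absorbance was monitored kinetically.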
* hit, by the source's call; i = inactive; ? = inconclusive; nt = no result given; [ ] = remark or other dose. Unless noted, calls come from the whole dose curve; as a rule, active = well fitted curve in the direction sought with a large enough effect; inconclusive = small, poorly fitted or top-dose-only effect, or another doubt; inactive = no such curve, though single readings can be large; an effect the other way counts as inactive or inconclusive.

SMILES	Pf growth 96h	SARS PLpro yeast	HCMV inh	HCV inh	Pf growth 48h	Sm TGR block
CCCSc1ccc([C@@H]2[C@H]3C(=O)N(CC)C(=O)[C@H]3[C@]3(C(=O)OC)CCCCN23)cc1	7.4µM*	-2%	-7	2%	13µM*	?
Cc1cccc(NC(=O)Cn2c(O)c(N=NC(N)=S)c3ccccc32)c1	15µM*	1%	29	?	-10%	2%
Cc1ccc(Cn2c(C(CO)Nc3nc(-c4ccc(F)cc4)cs3)nc3ccccc32)cc1 (centres undefined)	nt	nt	-60*	?	nt	nt
COc1ccccc1CNC(=O)COC(=O)c1ccc(-n2cnnn2)cc1	20%	3%	-31	1%	-7%	2%
CC1CCC(C(C)C)C(OC(=O)Cn2c(-c3ccc(F)cc3)[n+](C)c3ccccc32)C1 (centres undefined)	?	-15%	-102*	10µM*	0.83µM*	-2%
O=C(CCN1C(=O)C2CCCCC2C1=O)N1CCN(S(=O)(=O)c2c(F)cccc2F)CC1 (centres undefined)	-13%	1%	-17	8%	-13%	5%
Cc1cccc(CN2CCN(C(=O)CN(C)C(C)C(=O)Nc3ccc(C(N)=O)cc3)CC2)c1 (centres undefined)	-16%	9%	-6	-13%	-16%	5%
O=C(CC1(O)C(=O)Nc2ccc(Br)cc21)c1ccccc1 (centres undefined)	nt	nt	29	nt	nt	nt
C[C@H](NC(=O)c1nc[nH]c1C(=O)N[C@@H](CCCCNC(=O)OC(C)(C)C)C(=O)OC(C)(C)C)c1ccccc1	?	1%	-37	?	10µM*	-21%
O=C1c2ccc([N+](=O)[O-])cc2NC(c2ccco2)N1/N=C/c1ccco1 (centres undefined)	?	-6%	-11	-18%	33%	40µM*
CNc1nc2cnc(Nc3cccc(OC)c3)cc2n1Cc1ccc(OC)c(OC)c1	nt	nt	24	nt	nt	nt
Cc1ccc(S(=O)(=O)N2CCN(Cc3ccccc3)CC2)c(C)c1NS(C)(=O)=O	nt	nt	2	nt	nt	1%
O=C(N/N=C/c1cc(Br)ccc1O)C(=O)Nc1ccccc1OC(F)(F)C(F)F	2.9µM*	-5%	-105*	?	?	4%
O=C(O)Cc1csc(Nc2cccc(Cl)c2)n1	13µM*	-58%	-9	6%	37%	-26%
O[C@H]1CN(CC2CCCCC2)[C@@H](c2ccc(Cl)cc2)C[C@@H]1n1cc(-c2ccc(F)cc2)nn1	nt	nt	-12	nt	nt	nt
Cn1c(=O)c2nncnc2n(C)c1=O	-4%	13%	-35	-4%[0.335 µM]	-9%	0%
COc1ccc(NC(=O)C(=O)NCC2CCCN2S(=O)(=O)c2ccc(C)cc2)cc1 (centres undefined)	?	3%	-85*	?	?	1%
CCCCn1c(CN2CCN(c3cccc(Cl)c3)CC2)nc2c1c(=O)[nH]c(=O)n2C	35%	14%	-1	?	?	-24%
Cc1ccc(F)c(Oc2cc(NN3CCCCC3)c([N+](=O)[O-])cc2[N+](=O)[O-])c1	12µM*	2%	-15	-6%	?	2%
CCOC(=O)c1c(NC(=O)CSc2nnc(C)c(=O)[nH]2)sc2c1CCCC2	nt	2%	13	-10%	13%	-3%
CCc1ccc(-n2nc(C)c3c(C)cc(=O)n(CC(=O)Nc4ccc(C(C)=O)cc4)c32)cc1	nt	nt	30	nt	nt	3%
Cc1ccc(Nc2nc(C)c(NC(=O)c3ccc(C)cc3)c(Nc3ccc(C)cc3)n2)cc1	nt	nt	-63*	nt	nt	0%
CCC(=O)Nc1cccc(C(=O)/C=C/c2cccs2)c1	?	-5%	-62*	?	?	nt
Cc1ccc(NC(=O)CSc2nc(NS(=O)(=O)c3ccccc3)cc(=O)[nH]2)cc1	3.7µM*	0%	nt	21%	nt	6%
CCOC(=O)CCCCCN1C(=O)c2cccc3cccc(c23)C1=O	6.6µM*	2%	-100*	-6%	34%	-1%
SMILES	Pf growth 96h	SARS PLpro yeast	HCMV inh	HCV inh	Pf growth 48h	Sm TGR block
CCCCn1c(O)c(/C(CC)=N/N2CCCCC2c2cccnc2)c(=O)[nH]c1=S (centres undefined)	2.9µM*	-11%	-63*	-28%	9.3µM*	-1%
COc1ccc(CC(N)c2csc(NC(=O)Nc3cccc(C(F)(F)F)c3)n2)cc1 (centres undefined)	nt	nt	-39	nt	nt	nt
C[C@@]12C(=O)Nc3ccc(F)cc3C(=O)N1[C@H]1c3cc(Br)ccc3OC[C@@H]1[C@@H]2c1ccccc1	nt	1%	-70*	?	nt	nt
CC(C)(C)c1ccc(C(=O)COC(=O)CN2C(=O)NC3(CCCC3)C2=O)cc1	-13%	2%	35	16%	5%	-2%
COc1ccc(C2=CCN3CCCCC3C2)c(-c2ccc(OC)c(OC)c2)c1 (centres undefined)	nt	0%	-2	?	nt	nt
O=C(Nc1ccccc1)c1nnsc1S(=O)c1ccc(Cl)cc1 (centres undefined)	15%	-41%	-104*	1%	63%	0.1µM*
COc1cccc(CNC(=O)CCS(=O)(=O)c2cccc3nsnc23)c1	nt	-5%	60	21%	-6%	-7%
Cc1ccc2c(c1)=C/C(=C\c1c(O)[nH]c(=S)[nH]c1=O)C(=O)N=2	?	6%	nt	4%	12%	13µM*
CC(C)C(=O)NNC(=O)C1CC1(c1ccccc1)c1ccccc1 (centres undefined)	-21%	2%	-29	3%	nt	-6%
COc1ccccc1NC(=O)Cc1nnc(SCC(=O)Nc2nccs2)n1C	1%	2%	-22	4%	-7%	4%
Cc1ccc(-n2nc(C)c3c(C(=O)NCCc4ccc(S(N)(=O)=O)cc4)cc(C)nc32)cc1	nt	nt	5	nt	nt	7%
COc1ccccc1N(CC(=O)Nc1ccccc1C(=O)NCC(C)C)S(C)(=O)=O	nt	4%	?	-5%	8.3µM*	1%
Cc1nn(Cc2c(Cl)cccc2Cl)c(C)c1NC(=O)c1cn(-c2ccccc2)nc1-c1ccccc1	10%	13%	nt	6%	?	-4%
O=C(NN=Cc1ccccc1O)C(O)(c1ccccc1)c1ccccc1	nt	nt	2	?	nt	nt
O=C(Nc1nc(-c2ccc(S(=O)(=O)N3CCCC3)cc2)cs1)c1ccco1	27%	5%	-65*	?	?	3%
CC(C)c1ccc(C(=O)NC(=S)NCc2cccnc2)cc1	-29%	12%	-74*	-12%	10%	?
O=C(CSc1ccc(Cl)cc1)Nc1ccc(-c2nc3ccccc3[nH]2)cc1	10%	3%	-5	-11%	4.1µM*	-3%
O=C1/C(=C/c2ccccc2F)SC(=S)N1CCC(=O)N1CCCCC1CCO (centres undefined)	?	-11%	-84*	?	?	-6%
CCC(C)NC(=O)CSc1nc2cc3c(cc2c(=O)n1Cc1ccco1)OCO3 (centres undefined)	?	-2%	-17	-4%	-8%	9%
